Screening results as filed in PubChem BioAssay.
A selection: hits, their analogues and other compounds. The true share with any hit is near 2.9%.
B2AR arrestin: agonists driving beta-arrestin recruitment to human beta2-adrenergic receptor; beta-arrestin recruitment to beta2AR, cell-based reporter; Potency, µM (doses to about 46.1 µM), inactives show top-dose activation, hits mostly activators; 330,000 tested, 0.02% active; AID 492947;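 also: potency is read from the fitted curve at half-maximal effect; 0% = DMSO controls and full agonism = EC100 isoproterenol or metaproterenol; nearly all actives have a fitted effect of over 65% in size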
DRD3 antagonist: D3 dopamine receptor (human) antagonism; P35462; D3R cells, DiscoveRx beta-arrestin luminescence, antagonist mode; active compounds read low; max response, negative = inhibition, %; 360,000 tested, 2.5% active; AID 652054; in the data active = max response below about -50%; inconclusive = no clear call, values can overlap the other calls; also: % is scaled to controls: 0 for no effect and ±100 for the full control effect
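Cells expressing the human receptor were seeded at 1500 cells/well, incubated overnight at 37 degrees C in 5% CO2, then exposed to library compounds with dopamine controls for 90 minutes at 37 degrees C before luminescent detection.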
Integrin act MD: integrin-mediated muscular dystrophy alleviation activation; alpha7betagal myoblasts, beta-gal FDG fluorescence, 48 h; Potency, µM (highest dose often 38.3 µM), without a hit: at the top dose activation, hits mostly activators; 350,000 tested, 0.064% active; AID 624291;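 also: potency is read from the fitted curve at half-maximal effect; 100% = response of the positive control SU9516; nearly all actives have a fitted effect of over 60% in size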
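alpha7betagal+/- myoblasts (passage 13, 250/well) treated 48 h at 37C with compounds at 1:260 dilution of DMSO stock. Lysed, then beta-galactosidase activity read as FDG fluorescence (ex 480/em 540) after 30 min, with pre-read for autofluorescence.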
IDH1 R132H inh: blocks human mutant IDH1 R132H enzyme | IDH1-R132H enzyme, NADPH consumption, diaphorase/resazurin fluorescence | O75874 | AID 602179 | 390,000 tested, 0.093% active | Potency, µM (highest dose often 76.6 µM), inactives show at the highest dose activity change, negative = inhibition, hits mostly inhibitors; also: potency is read from the fitted curve at half-maximal effect; % is scaled to controls: 0 for no effect and ±100 for the full control effect; nearly all actives have a fitted effect of over 65% in size
Target sequence (O75874 whole entry R132H, stated change not applied): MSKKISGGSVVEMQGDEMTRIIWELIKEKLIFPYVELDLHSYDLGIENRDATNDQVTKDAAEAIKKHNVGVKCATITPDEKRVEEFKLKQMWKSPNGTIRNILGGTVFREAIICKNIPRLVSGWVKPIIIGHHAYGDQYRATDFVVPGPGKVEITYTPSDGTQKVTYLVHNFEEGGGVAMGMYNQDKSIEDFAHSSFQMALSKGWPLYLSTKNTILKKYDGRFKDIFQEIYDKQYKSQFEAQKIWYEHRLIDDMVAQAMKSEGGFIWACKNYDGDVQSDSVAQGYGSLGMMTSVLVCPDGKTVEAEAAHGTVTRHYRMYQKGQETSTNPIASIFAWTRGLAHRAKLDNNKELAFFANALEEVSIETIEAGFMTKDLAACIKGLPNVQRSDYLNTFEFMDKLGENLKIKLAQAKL
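IDH1-R132H (0.5 ug/mL) preincubated 30 min with compound, then NADPH (0.016 mM) and alpha-KG (2 mM) added; 80 min at RT, pH 7.5. Remaining NADPH coupled via diaphorase/resazurin to fluorescence (540/590 nm); concentration-response curves normalized to no-enzyme control.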
D3 ag: agonists of human D3 dopamine receptor | max activation, % | D3R DiscoveRx beta-arrestin cells, luminescence, 90 min | 410,000 tested, 0.58% active; in the data active = max activation above about 30%; also: 0% is about no effect
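Cells at 1500/well, incubated overnight, then treated with pinned compounds (dopamine as control) for 90 min at 37 degrees C. DiscoveRx reagent added for 30 - 60 minutes at room temperature; luminescence read.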
An asterisk follows results filed as active; ? = inconclusive; / = no result shown. Unless noted, calls follow the shape of the dose curve; as a rule, active = well fitted curve in the direction sought with a large enough effect; inconclusive = small, poorly fitted or top-dose-only effect, or another doubt; inactive = no such curve, though single readings can be large; an effect the other way counts as inactive or inconclusive.

SMILES	B2AR arrestin	DRD3 antagonist	Integrin act MD	IDH1 R132H inh	D3 ag
Brc1cccc(OCCCNC2CCCC2)c1	0.0%	-91.3*	-57.2%	3.2%	-15.0
CCc1ccc(NCc2cc3cc4c(cc3n(CC(=O)Nc3cccc(OC)c3)c2=O)OCO4)cc1	/	/	/	-3.0%	-6.6
O=C(NCCCN1CCN(c2ccc(F)cc2)CC1)c1ccc2nc(Cc3ccccc3)oc2c1	/	/	/	-5.4%	-22.3
OC(COC(c1ccc(F)cc1)c1ccc(F)cc1)CN1CCc2ccccc2C1 (configuration not stated)	3.4%	-17.8	-19.3%	1.7%	-5.9
CCc1cccc(C)c1Nc1c(-c2cccs2)nc2ncccn12	/	/	/	-20.2%	1.4
Brc1ccccc1OCCCN1CCOCC1	0.2%	-50.6*	-11.0%	7.7%	-66.4
CCNC(=O)C1(C)CCN(Cc2csc(-c3ccccc3)n2)C1 (configuration not stated)	/	-113.0*	/	/	-26.8
CCOc1ccccc1CN1CCN(Cc2[nH]c3ccccc3c2C)CC1CCO (configuration not stated)	-0.4%	-53.3*	-26.3%	3.9%	-4.2
O=C(N/N=C/c1ccccn1)c1cc(-c2ccc(Br)cc2)nc2ccccc12	0.4%	-94.7*	-31.1%	5.8%	-52.5
Cc1cc(Br)cc(Br)c1OCC(=O)NNC(=O)c1ccoc1C	-0.2%	-2.0	22.7%	-2.0%	3.0
Cc1ccccc1OCCCN1CCOCC1	-0.1%	-8.7	-33.4%	-5.3%	-4.0
COc1nc(-c2ccccc2)cc(-c2ccc(OC)c(OC)c2)n1	0.0%	54.9	19.8%	6.9%	98.3*
Cc1cc(-c2ccccc2)nc2[nH]n(-c3ccccc3)c(=O)c12	0.3%	-68.5*	13.8%	4.2%	-7.0
COc1ccc(CNCc2cccc(Cl)c2)cc1	-0.4%	-50.5*	22.1%	9.9%	-13.5
O=C(Cn1c(=O)nc(-c2ccccc2)c2cc(Cl)ccc21)N1CCN(c2ccccc2F)CC1	/	/	/	-0.5%	2.6
COCCNC(=S)NC1CC2CCC(C1)N2Cc1ccccc1 (configuration not stated)	-0.2%	?	0.0%	-2.5%	-12.3
COc1ccc(F)cc1C(=O)C1CCCN(Cc2c[nH]c3ccccc23)C1 (configuration not stated)	-0.2%	-106.7*	-23.9%	-7.2%	-11.8
COc1ccc(C(=O)NCCSCc2ccc(Cl)cc2)cc1OC	0.0%	8.8	1.1%	0.2%	7.3
O=C(NC(c1ccc(Cl)cc1)c1cnccn1)C1CCN(CCCOc2ccccc2)CC1 (configuration not stated)	/	-84.2*	/	/	-12.9
CCOc1cccc(/C=C/c2ccc3cccc(O)c3n2)c1O	-0.3%	-56.0*	-16.8%	11.4%	1.3
COC(=O)c1cc2sccc2n1CC(=O)Nc1cc(Cl)ccc1OC	/	/	/	26.5%	5.5
NC[C@H]1O[C@H](O[C@H]2[C@H](O[C@@H]3O[C@H](CO)[C@@H](O)[C@H]3O)C(O)[C@H](N)C[C@@H]2N)[C@H](N)[C@@H](O)[C@@H]1O (some centres not stated)	/	/	/	/	2.4
CCc1ccc(N2C(=O)C(Cl)=C(Nc3ccc(C(=O)N4CCCC4)cc3)C2=O)cc1	0.5%	-57.1*	0.4%	0.7%	-13.7
Cc1ccc(NC(=O)Nc2cccs2)c(C)c1	/	/	/	3.3%	0.5
O=C(NCCN1CCc2ccccc2C1)C1CCN(S(=O)(=O)N2CCC3(CC2)OCCO3)CC1	-0.8%	-59.7*	7.7%	5.9%	-31.1
SMILES	B2AR arrestin	DRD3 antagonist	Integrin act MD	IDH1 R132H inh	D3 ag
COc1ccccc1CNC(=O)[C@H](C)NC(=O)C1CCN(C(=O)[C@@H](N)Cc2ccccc2)CC1	0.0%	12.9	-3.9%	-5.6%	-2.6
CC(=O)c1ccc(N2CCN(c3ncnc4onc(-c5ccc(Cl)cc5)c34)CC2)cc1	/	/	/	-7.2%	3.8
CC(C)(C)CC(C)(C)NCC(O)COc1ccc2c(c1)CCC2 (configuration not stated)	/	-63.0*	-61.8%	-6.1%	2.9
Cc1oc(-c2cccs2)nc1CN1CC[C@@](O)(c2ccccc2)[C@H]2CCCC[C@@H]21	-0.3%	?	-40.8%	-3.7%	-11.7
C[C@H]1O[C@@H](O[C@H]2CC[C@@]3(C)[C@H](CC[C@@H]4[C@@H]3C[C@@H](O)[C@]3(C)[C@@H](C5=CC(=O)OC5)CC[C@]43O)C2)C[C@H](O)[C@@H]1O[C@H]1C[C@H](O)[C@H](O[C@H]2C[C@H](O)[C@H](O[C@@H]3O[C@H](CO)[C@@H](O)[C@H](O)[C@H]3O)[C@@H](C)O2)[C@@H](C)O1	/	/	/	/	8.0
CC1CCN(CC(=O)Nc2cccc([N+](=O)[O-])c2)CC1	3.4%	-58.1*	-61.9%	4.6%	-57.7
